The text below walks through data of PubChem BioAssay AID602387 (Sanford-Burnham Center for Chemical Genomics, 2012).

Among all 2,300 compounds or so, about 30 (1%) were called active.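 How the source made its calls: active means activation of at least 30% at 10 µM; inactive means the rest.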 Only a sample is shown.

The nature of this test: spectral interference with molecular beacon fluorescence, confirmation, artefact control for DNMT1 inhibitor project, biochemical, fluorescent molecular beacon, single concentration (AID 602387).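 Further: DNMT1 catalytic domain with a HinP1I cleavage step and a FAM/dabcyl DNA beacon.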 Conditions: DNMT1 molecular beacon spectral interference counterscreen, fluorescence 485/520; at 10 µM; active compounds read high.
As to `CC(=O)Nc1ccc(SCC(=O)NC(=O)c2ccc(Cl)cc2)cc1`, the activation (fluorescence interference) is 4.23% (inactive).

Take `CCC/C=C(\CCC)C(NC(=O)Cc1ccccc1)c1ccc(C(=O)OC)cc1` (configuration not stated): the activation (fluorescence interference) is 2.66% (inactive).

On to `Cc1ccc(C(=O)NNC(=O)c2cc3cc4ccccc4nc3s2)cc1`, for which the activation (fluorescence interference) is 4.21% (inactive).

`Cc1ccccc1NC(=O)CN1C(=O)N/C(=C\c2cccn2-c2cccc(C(=O)O)c2)C1=O`: the activation (fluorescence interference) was -2.61% (inactive).

On to `CC(=O)c1ccc(NC(=O)c2ccc3c(Cl)c4c(nc3c2)CCCC4)cc1`, for which the activation (fluorescence interference) was -4.05% (inactive).

Consider `C/C(=N\Nc1ccc(S(N)(=O)=O)cc1[N+](=O)[O-])c1cccs1`, for which the activation (fluorescence interference) is 0.04% (inactive).

On to `COc1cccc(C(=O)Nc2ccc(N3CCCC3)cc2)c1`, for which the activation (fluorescence interference) was 5.04% (inactive).

Regarding `CCOc1cc(NC(=O)c2ccco2)c(OCC)cc1NC(=O)COc1ccccc1`, the activation (fluorescence interference) was -8.28% (inactive).

For the compound `O/N=C1\CC2(Cc3nonc31)OCCO2`, the activation (fluorescence interference) was 2.87% (inactive).

On to `Cc1ccc(-c2nnc(-c3ccc(NC(=O)c4cccs4)cc3)o2)cc1`, for which the activation (fluorescence interference) was -3.03% (inactive).

`O=C(Nc1cccc(F)c1)c1cc(-c2ccco2)nc2ccccc12`: the activation (fluorescence interference) was 3.89% (inactive).

For the compound `COc1ccc(/C=C2\SC(=N)N(c3ccc(F)cc3)C2=O)cc1`, the activation (fluorescence interference) is 2.19% (inactive).

On to `COc1cc(-c2nnc(NC(=O)CS(=O)(=O)c3ccc(Cl)cc3)o2)cc(OC)c1OC`, for which the activation (fluorescence interference) is 5.03% (inactive).

As to `COc1ccc2[nH]c(=O)c(-c3noc(-c4ccc(F)cc4)n3)cc2c1`, the activation (fluorescence interference) is -3.37% (inactive).

As for `N#Cc1ccccc1CN1C(=O)S/C(=C/c2cccn2-c2cccc(C(=O)O)c2)C1=O`, the activation (fluorescence interference) is 1.4% (inactive).

For the compound `CC(=O)Nc1ccccc1Sc1ccc2c3c(cccc13)C(=O)N(c1ccc(C)cc1)C2=O`, the activation (fluorescence interference) is 2.58% (inactive).

Consider `Cc1ccc2cc(C)c(N3CCC(C)CC3)nc2c1`, for which the activation (fluorescence interference) is 2.52% (inactive).

On to `CCc1nn(-c2cc(Oc3cccc4ccccc34)nc(-c3ccccc3)n2)c(N)c1C#N`, for which the activation (fluorescence interference) was 1.42% (inactive).

As to `c1coc(-c2nc3nc4ccccc4n3nc2-c2ccco2)c1`, the activation (fluorescence interference) was 0.5% (inactive).

For the compound `Cc1ccc(N=C2NC(=O)/C(=C/C=C/c3ccco3)S2)cc1C`, the activation (fluorescence interference) was -1.63% (inactive).

As for `COc1ccc(C(=O)OCC(=O)Nc2cccc(C(C)=O)c2)cc1OC`, the activation (fluorescence interference) was 8.78% (inactive).

For the compound `CN(C)/C=C(/C(=O)c1ccc(Cl)cc1)S(=O)(=O)c1ccccc1`, the activation (fluorescence interference) is 1.79% (inactive).

For `Cc1ccc(Cc2cncc(O)c2)cc1S(=O)(=O)O`, the activation (fluorescence interference) is 5.41% (inactive).

Turning to `COc1ccc(CC(=O)Nc2ccc(-c3nnc(-c4ccccc4)o3)cc2)cc1`, the activation (fluorescence interference) was -2.31% (inactive).

Take `NC1=CC(=O)C(=O)c2cccnc21`: the activation (fluorescence interference) was 34.8% (active).

On to `C=Cc1ccc(C(=O)N2CCCC(CCC(=O)N3CCN(c4ccccn4)CC3)C2)cc1` (configuration not stated), for which the activation (fluorescence interference) was -0.29% (inactive).

For `COc1ccc2sc(-c3ccc(S(C)(=O)=O)cc3)c(-c3ccc(C(N)=O)cc3)c2c1`, the activation (fluorescence interference) is 4.53% (inactive).

With `Nc1cc2c(cc1Br)-c1ccc(F)cc1C2=O`, the activation (fluorescence interference) was -1.05% (inactive).

Consider `CCOC(=O)c1cccc(NC(=O)C2CCCN(S(=O)(=O)c3cnc[nH]3)C2)c1` (configuration not stated), for which the activation (fluorescence interference) was 2.94% (inactive).

Turning to `COc1ccc(OC)c(NC(=O)c2cc(-c3cc(F)ccc3OCC3CCCO3)n[nH]2)c1` (configuration not stated), the activation (fluorescence interference) was 7.7% (inactive).

As to `CCN1C(=O)c2cccc3c(N)ccc1c23`, the activation (fluorescence interference) was 6.17% (inactive).

`Cc1ccc(/C=C/C(=O)Nc2ccc([N+](=O)[O-])c(NC(=O)/C=C/c3ccc(C)o3)c2)o1`: the activation (fluorescence interference) is -0.1% (inactive).

As to `O=C(Nc1nc(-c2ccco2)c(-c2ccco2)s1)c1ccco1`, the activation (fluorescence interference) was 6.11% (inactive).

For the compound `NNc1cccc(C=Cc2ccccc2)cc1=O`, the activation (fluorescence interference) was -0.89% (inactive).

For the compound `O=c1[nH]c(/C=C/c2cccc(Br)c2)nc2ccccc12`, the activation (fluorescence interference) is -5.42% (inactive).

As to `Cc1nnc(N/N=C/c2cccs2)[nH]c1=O`, the activation (fluorescence interference) is 1.29% (inactive).

On to `C=CCn1c(=S)[nH]c2scc(-c3ccco3)c2c1=O`, for which the activation (fluorescence interference) was -3.16% (inactive).

Regarding `O=C(COC(=O)CCC(=O)c1cccs1)NCc1ccco1`, the activation (fluorescence interference) was 2.99% (inactive).

Turning to `CC(C)(C)NC(=O)CSC(=Nc1ccccc1F)NC#N`, the activation (fluorescence interference) is 8.71% (inactive).

For the compound `Cc1cc(O)c(C(=O)/C=C/c2c(F)c(F)c(F)c(F)c2F)c(=O)o1`, the activation (fluorescence interference) was 6.03% (inactive).

In the case of `CC1(C)Cc2nc3sc4c(SCC(=O)NC(c5ccccc5)c5ccccc5)ncnc4c3cc2CO1`, the activation (fluorescence interference) was 1.08% (inactive).

For `O=C(Nc1cccc(-c2nc3ccccc3[nH]2)c1)c1ccc(C(=O)Nc2cccc(-c3nc4ccccc4[nH]3)c2)cc1`, the activation (fluorescence interference) is -6.94% (inactive).

Consider `O=C1CCCC(O)=C1C=NCCc1ccccc1`, for which the activation (fluorescence interference) is 5.41% (inactive).

Take `CCOc1ccc(CN2CCC(n3nccc3NC(=O)C3CC3)CC2)cc1CO`: the activation (fluorescence interference) is 3.5% (inactive).

As to `O=C(c1ccc(CS(=O)(=O)c2ccccc2)o1)N1CCN(c2ccccc2)CC1`, the activation (fluorescence interference) is -0.52% (inactive).

Take `NC(CSC(c1ccccc1)(c1ccccc1)c1ccc(-c2ccccc2)cc1)C(=O)O` (configuration not stated): the activation (fluorescence interference) was 5.09% (inactive).

For `O=C(COC(=O)c1ccc(F)cc1F)Nc1ncccn1`, the activation (fluorescence interference) is 3.67% (inactive).

`CCN1CCN(Cc2nc3c(c(=O)n(C)c(=O)n3C)n2CC(=O)c2ccccc2)CC1`: the activation (fluorescence interference) was 2.13% (inactive).

With `O=C(CN1CCCSc2ccccc21)N1CCN(S(=O)(=O)c2cccc(F)c2)CC1`, the activation (fluorescence interference) is 2.83% (inactive).

In the case of `O=C(CCN1C(=O)C2C3C=CC(C3)C2C1=O)Nc1ccccc1F` (configuration not stated), the activation (fluorescence interference) was 1.81% (inactive).

Consider `CC1(C(=O)NS(=O)(=O)c2ccccc2)CCN1C(=O)C/C=C/c1ccccc1` (configuration not stated), for which the activation (fluorescence interference) is -0.14% (inactive).

Regarding `O=C(CCNC(=O)c1ccccc1)NN=Cc1ccc(Br)o1`, the activation (fluorescence interference) was 2.53% (inactive).
